In the library only some 2.7% were active in any assay of this set; here they are far more common.
GLP-1R inv ag = qHTS of GLP-1 Receptor Inverse Agonists (Inhibition Mode); HEK293 GLP-1R CRE-luciferase, luminescence, 24 h; GLP-1R form is constitutively active; Glucagon-like peptide 1 receptor (Homo sapiens), P43220; Potency, µM (top dose mostly 38.3 µM), hits mostly inhibitors; actives 1.6% (n = 410,000); also: nearly all actives have a fitted effect of over 55% in size
Target sequence (P43220 whole entry, looked up): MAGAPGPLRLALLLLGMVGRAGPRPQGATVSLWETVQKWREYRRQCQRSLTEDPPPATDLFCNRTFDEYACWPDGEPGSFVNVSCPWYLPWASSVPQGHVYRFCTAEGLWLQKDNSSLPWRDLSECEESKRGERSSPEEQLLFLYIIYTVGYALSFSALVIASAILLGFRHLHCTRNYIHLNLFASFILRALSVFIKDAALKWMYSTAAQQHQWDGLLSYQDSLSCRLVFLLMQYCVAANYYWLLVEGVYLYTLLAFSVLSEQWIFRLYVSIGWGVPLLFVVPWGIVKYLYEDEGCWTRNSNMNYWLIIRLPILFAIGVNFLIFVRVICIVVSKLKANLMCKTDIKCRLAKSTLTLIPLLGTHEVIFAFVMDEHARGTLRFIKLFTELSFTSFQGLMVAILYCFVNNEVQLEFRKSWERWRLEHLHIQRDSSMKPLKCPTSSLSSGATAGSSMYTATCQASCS
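HEK293 cells stably co-expressing a cAMP-responsive luciferase reporter and constitutively active GLP-1R were seeded, incubated 12 h, then exposed to compounds for 24 h at 37 C. Luminescence was read 12 min after detection reagent; inverse agonists lower signal.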
BRCA1 expr act = qHTS Assay to Identify Small Molecule Activators of BRCA1 Expression | actives 1.1% (n = 380,000) | MCF7-BRCA1-FFLuc reporter, luminescence, 48 h; response scale: scaled: vehicle 0%, 10 µM genistein 100% | Potency, µM (doses to about 46.1 µM), most hits filed as activators; also: nearly all actives have a fitted effect of over 80% in size
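Luminescence from a BRCA1-driven firefly luciferase in MCF7 cells was read after 48 h compound exposure at 37 C. Data normalized against DMSO and a 10microM genistein activation control, then curve-fitted across the titration.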
GLP-1R agonist = qHTS of GLP-1 Receptor Agonists | actives 0.007% (n = 380,000) | HEK293 GLP-1R CRE-luciferase, luminescence, 4-6 h; cells express a hypersensitive GLP-1R form | Glucagon-like peptide 1 receptor (Homo sapiens), P43220 | Potency, µM (top dose mostly 45.6 µM), usual class: activators
Integrin act MD = qHTS for Activators of Integrin-Mediated Alleviation for Muscular Dystrophy; alpha7betagal myoblasts, beta-gal FDG fluorescence, 48 h; actives 0.064% (n = 350,000); Potency, µM (series often up to 38.3 µM), usual class: activators; also: nearly all actives have a fitted effect of over 60% in size
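Alpha7betagal+/- myoblasts (passage 13) were plated 16-24 hr, then exposed to compounds (1:260 dilution of DMSO stock) for 48 hours at 37C. After MPER lysis, β-galactosidase reporter activity was read as FDG fluorescence (ex 480/em 540) after 30 minutes.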
HEK293 tox = qHTS of GLP-1 Receptor Inverse Agonists: Cytotox Screen. HEK293 cAMP-luciferase reporter cells, luminescence, 24 h. Potency, µM (top dose mostly 38.3 µM), hits mostly inhibitors. actives 0.13% (n = 410,000);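 also: loss of luciferase light is scored as toxicity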
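Quantitative HTS format, 1536 wells, 200 cells/uL seeded. Compounds: 23 nL, 24 h, 37 °C. Detection: luciferase reagent, luminescence at 12 min RT; decreased signal taken as cytotoxic.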
Numbers stand for hits; i = inactive; ? = inconclusive; nt = not tested or not shown; [ ] = dose if it differs, or a comment. Calls follow the shape of the dose curve; as a rule, active = well fitted curve in the direction sought with a large enough effect; inconclusive = small, poorly fitted or top-dose-only effect, or another doubt; inactive = no such curve, though single readings can be large; an effect the other way counts as inactive or inconclusive.

SMILES	GLP-1R inv ag	BRCA1 expr act	GLP-1R agonist	Integrin act MD	HEK293 tox
COc1ccc(OCCn2nnc3sc4c(c3c2=O)CCCC4)cc1	i	nt	nt	nt	i
CCCCCCn1c(=O)n2n(c1=O)C[C@]1(OC(=O)NCC3CCCCC3)CN(S(=O)(=O)c3ccc(C)cc3)C[C@]1(O)C2	10µM	i	i	i	i
Clc1ccc(OCCSc2ncccn2)cc1	?	11µM	i	i	i
CC(=O)Nc1ccc(/C=C/c2ccncc2)cc1	nt	i	nt	nt	nt
O=C(NCCc1ccc(Cl)cc1)c1ccc(Br)s1	i	3.5µM	i	?	i
CCCN(C(=O)c1cc2c(s1)-c1ccccc1SC2)c1ccccc1F	11µM	nt	nt	nt	i
O=C(CSc1nnc(-c2ccccn2)o1)Nc1ccc(F)cc1	?	i	i	i	i
Cc1cccc(NC(=O)Nc2cc(C)cc(C)n2)c1	i	3.5µM	i	i	i
O=C(Nc1cccc(NC(=O)c2ccccc2Cl)c1)c1ccc(F)cc1	?	i	i	?	i
Cc1ccc(-c2cc(C(=O)N3CCN(S(=O)(=O)c4ccc(Br)cc4)CC3)[nH]n2)c(C)c1	i	nt	nt	nt	i
COc1ccc(/C=C2\SC(=S)N(CCC(=O)Nc3ccc(O)cc3)C2=O)cc1	i	i	i	i	i
O=C(c1ccc2nc(Cc3ccccc3F)oc2c1)N1CCCC1	i	5.6µM	i	i	i
Cc1ccc(Cn2c(CCNC(=O)C(C)C)nc3ccccc32)cc1	?	nt	nt	nt	i
CC1CCN(S(=O)(=O)c2ccc(C(=O)NCc3ccc4c(c3)OCO4)cc2)CC1	i	i	i	i	i
O=C(NCC1CCCO1)C(c1cccs1)N(C(=O)c1ccc(-c2ccccc2)[nH]1)C1CCCC1 (configuration not stated)	10µM	i	i	i	i
COc1ccc(OCc2csc(N)n2)cc1	i	10µM	i	i	i
CCOc1ccccc1N(C)C(=O)c1cc(S(=O)(=O)NCCc2ccc(Cl)cc2)ccc1F	?	nt	nt	nt	i
C=C(C)COc1ccc(-c2ncncc2Oc2ccc(OC)cc2)c(O)c1	10µM	i	i	i	i
Cc1ccc(C)c(OCc2cc(C(=O)N3CCN(c4ccccc4)CC3)no2)c1	?	7.1µM	i	i	i
CCCCN(CC)CCCNC(=O)c1cc2c(=O)n(CC)c3ccccc3c2s1	2.8µM	i	i	i	i
c1ccc(CNn2nnc3ccccc32)cc1	i	5µM	i	nt	i
Cc1ccc(S(=O)(=O)/C(=C/Cl)NC(=O)c2ccccc2)cc1	10µM	i	i	i	6.3µM
Cn1c(C(=O)N2CCCC(C(=O)O)C2)cc2sccc21 (configuration not stated)	i	i	i	i	i
Cc1cccc2nc(CSc3ccc(Cl)cc3)cn12	?	4.5µM	i	i	?
COc1cccc2c1[C@@H]1CN(CCCCn3c(=O)[nH]c4c(sc5ncc(-c6ccccc6)nc54)c3=O)C[C@@H]1CO2	10µM	i	i	nt	i
SMILES	GLP-1R inv ag	BRCA1 expr act	GLP-1R agonist	Integrin act MD	HEK293 tox
COC(=O)c1ccccc1NC(=O)CCS(=O)(=O)c1nc(-c2ccc3c(c2)OCO3)cc(C(F)(F)F)n1	i	nt	nt	nt	i
O=C(c1cc([N+](=O)[O-])ccc1N1CCCCC1)N1CCc2ccccc21	2µM	i	i	i	?
COc1ccc2c(=O)c(-c3ccc(OC)c(OC)c3)coc2c1	i	11µM	i	i	i
CCN(CC)C(=O)c1sc2c(c1C)c(=O)n(Cc1ccccc1)c(=O)n2Cc1ccccc1C	11µM	nt	nt	nt	i
COc1ccc(C(=O)CSC(=S)N2CCCCC2)cc1	i	3.2µM	i	nt	i
O=C(NCC1CCCO1)C1CCN(C(=O)c2ccc(Cl)cc2)CC1 (configuration not stated)	i	i	i	i	i
COC(=O)C1=C(N)Oc2cc(C)n(CC3CCCO3)c(=O)c2C1c1ccccc1OC (configuration not stated)	i	i	i	i	i
